What all share (parameters): scale not given: direction of the effect not stated beside the values
Assay [1] has as its target Protein translocase subunit SecA (Escherichia coli (strain K12)) (UniProt P10408). Put plainly: Assay to Identify E. coli SecA ATPase Inhibitors. In kind it is functional. As to conditions: 30 µM.
Assay [2] deals with T1, Ubiquitin-activating enzyme e1, putative (Leishmania donovani (strain BPK282A1)) (UniProt E9BSI1).
T1 sequence (whole entry): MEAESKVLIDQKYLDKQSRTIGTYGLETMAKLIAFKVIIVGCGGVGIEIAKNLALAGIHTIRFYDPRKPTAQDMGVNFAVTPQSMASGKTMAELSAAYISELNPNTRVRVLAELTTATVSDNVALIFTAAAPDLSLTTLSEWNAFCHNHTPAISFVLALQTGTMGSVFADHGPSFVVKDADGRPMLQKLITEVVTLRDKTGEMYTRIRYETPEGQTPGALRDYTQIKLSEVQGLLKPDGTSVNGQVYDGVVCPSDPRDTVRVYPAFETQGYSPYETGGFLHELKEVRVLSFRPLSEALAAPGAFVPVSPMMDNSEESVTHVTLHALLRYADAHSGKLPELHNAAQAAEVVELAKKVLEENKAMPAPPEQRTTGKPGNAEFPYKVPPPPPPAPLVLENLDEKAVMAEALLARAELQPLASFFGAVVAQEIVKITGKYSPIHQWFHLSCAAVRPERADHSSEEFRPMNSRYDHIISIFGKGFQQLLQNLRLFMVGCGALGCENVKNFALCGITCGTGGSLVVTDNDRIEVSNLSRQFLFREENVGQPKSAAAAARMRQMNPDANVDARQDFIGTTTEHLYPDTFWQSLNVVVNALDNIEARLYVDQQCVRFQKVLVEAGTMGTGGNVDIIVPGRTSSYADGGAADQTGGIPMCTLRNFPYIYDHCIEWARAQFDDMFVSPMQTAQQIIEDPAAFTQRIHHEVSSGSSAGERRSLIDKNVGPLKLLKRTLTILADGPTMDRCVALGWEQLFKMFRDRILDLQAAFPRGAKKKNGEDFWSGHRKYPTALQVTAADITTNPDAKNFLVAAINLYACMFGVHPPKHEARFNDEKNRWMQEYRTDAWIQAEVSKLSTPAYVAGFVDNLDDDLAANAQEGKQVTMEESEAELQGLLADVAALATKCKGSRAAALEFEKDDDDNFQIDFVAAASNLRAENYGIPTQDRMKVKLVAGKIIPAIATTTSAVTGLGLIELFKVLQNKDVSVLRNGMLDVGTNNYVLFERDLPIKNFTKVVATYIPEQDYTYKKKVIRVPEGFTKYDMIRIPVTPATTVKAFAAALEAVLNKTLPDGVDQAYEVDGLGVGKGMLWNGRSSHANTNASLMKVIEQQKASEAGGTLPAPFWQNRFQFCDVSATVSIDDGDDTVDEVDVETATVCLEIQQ
Put plainly: Leishmania donovani Ubiquitin Activating Enzyme (LdE1). In kind it is functional. As to conditions: 30 µM.

Assay [3] addresses AMP-activated protein kinase, AMPK (Homo sapiens) (UniProt P54646+O43741+P54619+Q9UGJ0+Q9Y478+Q13131+Q9UGI9). Briefly: AMP-dependent Kinase enzyme assay. An in vitro enzyme assay that detects ADP turnover that is directly proportional to AMPK activity. This uses naive AMPK that is activated during the assay with MK-8722. In kind it is functional. The conditions noted are these: 30 µM.

The target in assay [4] is Sialic acid-binding Ig-like lectin 9 (Homo sapiens) (UniProt Q9Y336). Briefly: Hs-Siglec9 ALPHAscreen SOP 20170721. The conditions noted are these: 10 µM.
In another assay the test system is Trypanosoma cruzi. Briefly: Trypanosoma cruzi phosphomannomutase and mannose-1-phosphate guanylyltransferase assay. In kind it is functional. As to conditions: 10 µM.
The target in assay [5] is T2, Arginase-2, mitochondrial (Homo sapiens) (UniProt P78540).
T2 sequence (whole entry): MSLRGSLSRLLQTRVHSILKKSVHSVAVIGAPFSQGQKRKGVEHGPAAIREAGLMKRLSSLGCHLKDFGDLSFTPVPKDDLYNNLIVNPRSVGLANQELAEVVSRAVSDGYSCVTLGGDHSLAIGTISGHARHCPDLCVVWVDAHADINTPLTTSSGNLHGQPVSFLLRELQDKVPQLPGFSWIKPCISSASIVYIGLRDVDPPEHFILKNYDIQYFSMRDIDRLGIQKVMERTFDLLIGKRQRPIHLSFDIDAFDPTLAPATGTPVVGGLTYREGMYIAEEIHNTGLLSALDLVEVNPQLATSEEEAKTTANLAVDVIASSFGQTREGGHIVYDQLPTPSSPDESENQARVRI
Put plainly: in vitro enzyme assay to detect the production of urea directly proportional to the activity of Arginase II. Further: in the data most compounds retested in dose-response had high values. As to conditions: 33.3 µM. The format is functional.

The target in assay [6] is T3, Proteasome subunit beta (Trypanosoma cruzi) (UniProt O96673).
T3 sequence (whole entry): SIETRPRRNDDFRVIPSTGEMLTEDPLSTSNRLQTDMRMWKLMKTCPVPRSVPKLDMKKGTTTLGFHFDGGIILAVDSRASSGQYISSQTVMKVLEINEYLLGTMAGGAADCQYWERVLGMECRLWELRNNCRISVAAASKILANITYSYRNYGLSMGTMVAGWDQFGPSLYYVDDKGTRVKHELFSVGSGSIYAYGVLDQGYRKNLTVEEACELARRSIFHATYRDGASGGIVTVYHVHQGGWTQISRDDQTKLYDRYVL
Put plainly: Trypanosoma cruzi proteasome chymotrypsin-like activity (TcProtChymo) assay. Further: in the data most compounds retested in dose-response had high values. In kind it is functional. The conditions noted are these: 9.37 µM.

The species named for another assay is Homo sapiens. Put plainly: To identify inhibition of the IFN signalling (Jak-Stat) pathway via expression of an eGFP reporter gene under the control of an IFN-stimulated response element (ISRE) containing MxA promoter. The format is functional. The conditions noted are these: 30 µM. Background: A reporter such as luciferase makes a cellular process visible.

In assay [7] the target is T4, Tyrosyl-tRNA synthetase, putative (Trypanosoma cruzi (strain CL Brener)) (UniProt Q4DSP6).
T4 sequence (whole entry): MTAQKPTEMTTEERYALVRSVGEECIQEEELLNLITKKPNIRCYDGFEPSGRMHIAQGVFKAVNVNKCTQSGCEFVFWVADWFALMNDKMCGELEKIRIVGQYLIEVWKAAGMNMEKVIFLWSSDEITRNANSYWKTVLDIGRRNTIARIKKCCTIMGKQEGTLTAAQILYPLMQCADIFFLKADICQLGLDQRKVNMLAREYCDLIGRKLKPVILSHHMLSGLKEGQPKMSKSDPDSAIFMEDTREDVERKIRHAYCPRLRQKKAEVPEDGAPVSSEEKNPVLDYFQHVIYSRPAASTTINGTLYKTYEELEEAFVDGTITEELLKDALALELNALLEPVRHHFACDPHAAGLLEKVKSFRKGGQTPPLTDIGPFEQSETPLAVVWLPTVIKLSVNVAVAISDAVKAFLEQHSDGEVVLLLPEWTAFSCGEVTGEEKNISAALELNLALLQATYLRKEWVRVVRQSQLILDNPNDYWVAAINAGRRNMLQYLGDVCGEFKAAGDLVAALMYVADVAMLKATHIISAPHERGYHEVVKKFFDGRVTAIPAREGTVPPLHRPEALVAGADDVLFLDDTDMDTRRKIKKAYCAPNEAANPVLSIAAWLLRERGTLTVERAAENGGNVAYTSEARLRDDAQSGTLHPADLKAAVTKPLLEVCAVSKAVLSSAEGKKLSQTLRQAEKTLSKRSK
Briefly: Trypanosoma cruzi tyrosyl tRNA synthetase (TcYRS) _High Tyrosine SOP. Further: in the data most compounds retested in dose-response had high values. The format is functional. As to conditions: 30 µM.

The target of assay [8] is T4, Tyrosyl-tRNA synthetase, putative (Trypanosoma cruzi (strain CL Brener)). Put plainly: Trypanosoma cruzi tyrosyl tRNA synthetase (TcYRS) SOP. In kind it is functional. As to conditions: 30 µM.
Assay [9] addresses Chromo domain-containing protein 1 (Saccharomyces cerevisiae (strain ATCC 204508 / S288c) (Baker's yeast)) (UniProt P32657). Put plainly: ScCHD-1 Enzyme Inhibition Assay. Further: in the data most compounds retested in dose-response had high values. In kind it is functional. The conditions noted are these: 30 µM.

Structures are written as SMILES. For some of these results: Measured potencies and affinities stand elsewhere.

Chain of Sialic acid-binding Ig-like lectin 9 (Homo sapiens) (Q9Y336 whole entry): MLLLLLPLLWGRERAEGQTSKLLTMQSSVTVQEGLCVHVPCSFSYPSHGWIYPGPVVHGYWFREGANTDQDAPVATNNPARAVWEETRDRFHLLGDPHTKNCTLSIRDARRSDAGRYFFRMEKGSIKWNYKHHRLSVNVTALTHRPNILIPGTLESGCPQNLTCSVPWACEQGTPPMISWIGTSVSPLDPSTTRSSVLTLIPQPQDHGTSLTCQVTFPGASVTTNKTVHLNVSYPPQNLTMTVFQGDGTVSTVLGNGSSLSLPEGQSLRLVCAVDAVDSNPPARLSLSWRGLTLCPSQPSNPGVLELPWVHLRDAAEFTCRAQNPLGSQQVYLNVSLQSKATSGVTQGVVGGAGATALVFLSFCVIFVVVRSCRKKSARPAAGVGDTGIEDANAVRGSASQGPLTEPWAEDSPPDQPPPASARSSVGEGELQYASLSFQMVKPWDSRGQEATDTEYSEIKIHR
Chain of Chromo domain-containing protein 1 (Saccharomyces cerevisiae (strain ATCC 204508 / S288c) (Baker's yeast)) (P32657 whole entry, the tested form may be a part): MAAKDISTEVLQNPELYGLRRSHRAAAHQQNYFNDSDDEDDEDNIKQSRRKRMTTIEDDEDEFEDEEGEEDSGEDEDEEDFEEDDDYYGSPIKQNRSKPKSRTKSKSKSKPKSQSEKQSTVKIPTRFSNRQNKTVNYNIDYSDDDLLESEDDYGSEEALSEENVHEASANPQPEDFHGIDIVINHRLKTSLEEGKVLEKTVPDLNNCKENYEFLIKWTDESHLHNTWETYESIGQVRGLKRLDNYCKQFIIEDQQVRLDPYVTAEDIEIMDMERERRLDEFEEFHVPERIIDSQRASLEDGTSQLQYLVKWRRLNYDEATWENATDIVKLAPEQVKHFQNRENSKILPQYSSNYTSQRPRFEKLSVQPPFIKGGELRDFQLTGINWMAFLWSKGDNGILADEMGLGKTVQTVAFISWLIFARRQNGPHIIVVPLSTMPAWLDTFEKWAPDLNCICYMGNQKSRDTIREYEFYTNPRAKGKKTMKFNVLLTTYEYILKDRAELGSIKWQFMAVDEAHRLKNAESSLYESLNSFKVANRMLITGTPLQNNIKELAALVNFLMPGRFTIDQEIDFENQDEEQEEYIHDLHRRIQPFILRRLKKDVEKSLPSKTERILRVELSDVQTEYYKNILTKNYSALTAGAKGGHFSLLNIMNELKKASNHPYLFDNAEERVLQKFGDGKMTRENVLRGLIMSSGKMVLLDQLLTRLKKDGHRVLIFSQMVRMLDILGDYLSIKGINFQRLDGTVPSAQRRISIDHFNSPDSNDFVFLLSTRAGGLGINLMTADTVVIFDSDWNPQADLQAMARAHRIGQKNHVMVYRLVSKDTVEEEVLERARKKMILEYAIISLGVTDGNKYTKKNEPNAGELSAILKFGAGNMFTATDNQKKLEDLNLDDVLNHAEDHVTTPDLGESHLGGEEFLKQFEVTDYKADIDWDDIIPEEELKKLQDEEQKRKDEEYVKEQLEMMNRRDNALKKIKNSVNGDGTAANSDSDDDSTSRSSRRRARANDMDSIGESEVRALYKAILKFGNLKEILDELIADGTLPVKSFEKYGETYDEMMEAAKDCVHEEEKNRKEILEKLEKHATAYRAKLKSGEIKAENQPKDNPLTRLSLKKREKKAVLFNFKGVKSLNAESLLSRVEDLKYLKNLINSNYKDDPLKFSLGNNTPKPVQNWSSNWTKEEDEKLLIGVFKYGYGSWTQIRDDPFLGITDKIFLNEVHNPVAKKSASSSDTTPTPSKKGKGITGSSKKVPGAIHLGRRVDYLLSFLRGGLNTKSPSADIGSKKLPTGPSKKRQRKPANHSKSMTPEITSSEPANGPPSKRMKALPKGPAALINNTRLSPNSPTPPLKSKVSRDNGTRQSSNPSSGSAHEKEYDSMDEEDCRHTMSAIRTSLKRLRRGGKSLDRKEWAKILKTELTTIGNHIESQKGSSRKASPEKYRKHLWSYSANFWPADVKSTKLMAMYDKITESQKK
Chain of Protein translocase subunit SecA (Escherichia coli (strain K12)) (P10408 whole entry): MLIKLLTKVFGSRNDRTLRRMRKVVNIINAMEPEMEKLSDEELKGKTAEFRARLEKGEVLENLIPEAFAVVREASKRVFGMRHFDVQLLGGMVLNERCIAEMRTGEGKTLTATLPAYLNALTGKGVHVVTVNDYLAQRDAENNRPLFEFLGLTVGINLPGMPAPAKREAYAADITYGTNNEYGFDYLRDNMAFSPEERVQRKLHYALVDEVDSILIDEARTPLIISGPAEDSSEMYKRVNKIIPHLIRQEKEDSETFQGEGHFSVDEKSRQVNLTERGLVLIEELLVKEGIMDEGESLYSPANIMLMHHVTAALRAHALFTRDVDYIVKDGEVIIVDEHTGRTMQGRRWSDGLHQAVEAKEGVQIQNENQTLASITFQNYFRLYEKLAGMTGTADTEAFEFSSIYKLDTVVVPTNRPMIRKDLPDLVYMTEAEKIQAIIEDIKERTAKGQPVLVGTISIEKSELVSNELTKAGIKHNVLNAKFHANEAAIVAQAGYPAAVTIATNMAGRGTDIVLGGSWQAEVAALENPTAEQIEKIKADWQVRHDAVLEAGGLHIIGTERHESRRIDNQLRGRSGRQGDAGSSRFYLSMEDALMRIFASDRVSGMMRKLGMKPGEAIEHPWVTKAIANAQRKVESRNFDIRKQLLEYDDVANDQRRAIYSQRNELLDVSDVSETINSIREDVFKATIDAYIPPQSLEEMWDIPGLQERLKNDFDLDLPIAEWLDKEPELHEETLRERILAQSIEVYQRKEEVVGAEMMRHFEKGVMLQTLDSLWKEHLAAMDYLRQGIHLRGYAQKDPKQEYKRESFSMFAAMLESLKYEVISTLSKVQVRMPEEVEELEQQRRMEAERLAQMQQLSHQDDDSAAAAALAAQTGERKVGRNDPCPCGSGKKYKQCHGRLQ

As to `Cn1cnc2c1CCN(Cc1nc(Cc3ccccc3)no1)C2`, the Percent Effect in assay [1] is -2.4%; in assay [2], -7.89%; in assay [3] it was -7.72%; in assay [4] it was -0.869%; in the assay on Trypanosoma cruzi, 3.27%; in assay [5], 4.68%. The Percent Effect in [6] was -0.931%; in the assay listed under Homo sapiens, 1.02%; in assay [7], 11.3%; in assay [8] it was 6.17%; in [9] it was 3.08%.
For the molecule `O=C(CSc1ccc2c(c1)OCCO2)NS(=O)(=O)C1CCCCC1`, the Percent Effect is -2.58% in assay [1]; -1.39% in [2]; 3.64% in [3]; -7.65% in assay [4]; -6.71% in the assay on Trypanosoma cruzi; 3.09% in assay [5]. Moreover, the Percent Effect in [6] was 11.4%; in the assay listed under Homo sapiens, 9.49%; in [7], -1.05%; in [8], -5.13%; in [9], -0.962%.
In the case of `CN1CCCc2cc(CNC(=O)c3ccncc3)ccc21`, the Percent Effect in assay [1] was -3.56%; in assay [2], 19%; in assay [3] it was 22.6%; in assay [4] it was -0.0483%; in the assay with Trypanosoma cruzi, 1.54%; in assay [5], -1.94%. Moreover, the Percent Effect in [6] was 21.4%; in the assay filed under Homo sapiens, 28.5%; in assay [7] it was 2.08%; in assay [8], 17.7%; in assay [9], -25.8%.
With `N#Cc1ccc(N2CCCN(C(=O)CC3CCCO3)CC2)cc1` (stereo not drawn), the Percent Effect in assay [1] was -4.45%; in assay [2], 5.41%; in assay [3], 7.34%; in [4], 18.8%; with Trypanosoma cruzi, 5.19%; in [5], -5.61%. Moreover, the Percent Effect in assay [6] is -2.34%; in the assay listed under Homo sapiens it was 10.8%; in assay [7] it was 0.493%; in assay [8] it was 16.1%; in assay [9], -12.8%.
Turning to `Cc1nc(CC(=O)N2CCCN(c3ccc(C#N)cc3)CC2)cs1`, the Percent Effect in assay [1] was -2.43%; in assay [2] it was 0%; in assay [3], 5.74%; in [4], -0.961%; in the assay with Trypanosoma cruzi it was -5.55%; in [5], -4.73%. For the same molecule, the Percent Effect in assay [6] is 14.5%; in the assay filed under Homo sapiens, 2.28%; in assay [7], 2.13%; in [8] it was 5.2%; in [9], -1.52%.
Turning to `CN(Cc1cn2c(n1)CN(C(=O)CC1CC1)CC2)Cc1ccco1`, the Percent Effect was -3.7% in [1]; 2.67% in [2]; 8.42% in [3]; 1.6% in assay [4]; -0.197% in the assay with Trypanosoma cruzi; 8.16% in assay [5]. Moreover, the Percent Effect is -3.44% in assay [6]; 20.3% in the assay listed under Homo sapiens; 5.32% in [7]; 14.1% in assay [8]; -0.584% in [9].
Take `COc1ccccc1C1CNC(=O)c2nc(-c3cnn(C)c3)[nH]c2C1` (stereo not drawn): the Percent Effect in [1] was 0.9%; in [2], 10.8%; in assay [3] it was -0.668%; in [4], 22.2%; in the assay on Trypanosoma cruzi, 3.48%; in assay [5] it was 1.43%. Also, the Percent Effect in [6] is 10%; in the assay filed under Homo sapiens, 5.8%; in assay [7], 5.82%; in [8], 17.1%; in [9] it was -0.454%.
Take `CCCc1nc(CN2CCOC(Cn3cncn3)C2)no1` (stereo not drawn): the Percent Effect in assay [1] was -1.95%; in assay [2], 11.4%; in assay [3], -5.09%; in [4] it was -4.75%; in the assay with Trypanosoma cruzi, -1.74%; in assay [5], 3.23%. In addition, the Percent Effect is 12.3% in [6]; 18.7% in the assay listed under Homo sapiens; 3.12% in assay [7]; 10.1% in [8]; -24.9% in assay [9].

The values are drawn from ChEMBL document CHEMBL3988442, “University of Dundee, Small-Polar-MMV Screening Library” (2021).
